Screens from PubChem BioAssay.
This is a sample that favours compounds with a hit; in the whole collection about 7.4% have one here.
p53 reactivation: re-activators of mutant p53; H1299 p53-A138V BP100-luciferase reporter, luminescence, 24 h; AID 504706; hit rate 0.063% among 320,000; Potency, µM (highest dose often 92.2 µM), actives largely listed as activators; further: nearly all actives have a fitted effect of over 45% in size
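p53-null H1299 cells stably carrying temperature-sensitive p53-A138V and a BP100-luciferase reporter were pinned with compounds (4-point, 1:5 series) and held 24 hrs at 37 deg C. Luminescence was read 10 min after detection reagent.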
ELG1 genotoxic: inducers of genotoxicity in HEK293T ELG1-luciferase cells. Potency, µM (doses to about 46 µM), hits mostly activators. HEK293T ELG1-luciferase reporter, luminescence, 16 h. hit rate 1.3% among 330,000; further: nearly all actives have a fitted effect of over 60% in size
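Genotoxicity was scored as increased ELG1-luciferase reporter signal, measured by ONE-Glo luminescence (30 min, room temperature). Compound or vehicle exposure of the HEK293T reporter cells lasted 16 hr at 37°C.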
Rab9 prom act: Rab9 promoter activation | Huh7 Rab9 promoter-luciferase reporter, luminescence, 24 h | Potency, µM (highest dose often 9.22 µM), usual class: activators | hit rate 2.8% among 320,000 | AID 485297; further: nearly all actives have a fitted effect of over 60% in size
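Measured in stably transfected Huh7 cells bearing a Rab9 promoter–luciferase construct: 24 h compound treatment at 37 °C, followed by luminescence detection.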
SMN2 splice up: enhancers of SMN2 splice variant expression | HEK293 SMN2-luciferase splicing reporter, luminescence, 30-36 h | Potency, µM (top dose mostly 46.1 µM), hits mostly activators | hit rate 2.8% among 210,000; further: nearly all actives have a fitted effect of over 55% in size
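qHTS luciferase splicing reporter: luminescence rises when SMN2 exon 7 is included in transfected HEK293 cells. Compound exposure lasted 30-36 h at 37C, with 4.5 mM final sodium butyrate as control, followed by a ONE-Glo read.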
FLuc counter: firefly luciferase modulation, counter-screen for miR-21 project. Potency, µM (doses to about 57.5 µM), most hits filed as inhibitors. hit rate 6.9% among 360,000. P08659. purified FLuc, Km substrates, luminescence inhibition; further: nearly all actives have a fitted effect of over 55% in size
Target sequence (P08659 whole entry, looked up): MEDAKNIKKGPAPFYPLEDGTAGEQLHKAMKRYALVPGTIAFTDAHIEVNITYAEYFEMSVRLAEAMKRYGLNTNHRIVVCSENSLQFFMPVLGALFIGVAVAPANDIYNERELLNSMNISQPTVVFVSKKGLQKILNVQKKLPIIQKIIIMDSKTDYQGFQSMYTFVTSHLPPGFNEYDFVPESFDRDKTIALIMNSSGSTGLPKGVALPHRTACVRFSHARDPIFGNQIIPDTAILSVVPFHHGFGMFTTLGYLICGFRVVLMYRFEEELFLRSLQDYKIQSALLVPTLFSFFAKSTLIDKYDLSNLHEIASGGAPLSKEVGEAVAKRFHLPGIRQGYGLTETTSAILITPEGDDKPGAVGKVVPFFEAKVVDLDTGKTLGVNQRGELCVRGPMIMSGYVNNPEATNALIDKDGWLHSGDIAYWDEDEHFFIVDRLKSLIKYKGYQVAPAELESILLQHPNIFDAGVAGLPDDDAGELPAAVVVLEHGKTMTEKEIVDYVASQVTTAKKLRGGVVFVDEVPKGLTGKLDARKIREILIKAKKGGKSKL
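Purified P. pyralis luciferase, 10 nM final, with Km-level 10 uM D-luciferin and 10 uM ATP in 50 mM Tris acetate pH 7.5, 10 mM Mg acetate, 0.01% Tween-20, 0.05% BSA; 6-point qHTS titration about 60 µM downward; luminescence read.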
NPC1 prom act: NPC1 promoter activation | Huh7 NPC1 promoter luciferase reporter, 24 h | Potency, µM (series often up to 9.22 µM), most hits filed as activators | hit rate 2.4% among 320,000; further: nearly all actives have a fitted effect of over 60% in size
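Cells: Huh7 expressing luciferase under the NPC1 promoter, 1500/well. Seeded 2 h, compound added, incubated 24 h at 37 °C. Luciferase reagent, 10 min ambient, then luminescence.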
Numbers stand for hits; . = inactive; ? = inconclusive; / = no result shown. The call rests on the fitted dose curve; in most records, active means well fitted curve in the direction sought with a large enough effect; inconclusive means small, poorly fitted or top-dose-only effect, or another doubt; inactive means no such curve, though single readings can be large; an effect the other way counts as inactive or inconclusive.

SMILES	p53 reactivation	ELG1 genotoxic	Rab9 prom act	SMN2 splice up	FLuc counter	NPC1 prom act
COC(=O)/C(=C/c1c[nH]c2ccccc12)[N+](=O)[O-]	.	.	.	/	19µM	.
CCOC(=O)c1cncc(O)c1	.	.	.	/	.	.
CC(C)Cc1cc(C(=O)NCc2ccco2)no1	.	?	4µM	/	17µM	?
CCN(CC)c1ccc(/C=N/NC(=O)c2ccc(Br)o2)cc1	?	?	3.2µM	11µM	3µM	2.2µM
O=C(/C=C/Nc1ccc([N+](=O)[O-])cc1)c1ccc(Br)cc1	.	?	?	.	.	.
COc1ccc(-c2csc(/C(C#N)=C\c3ccc(OC)c([N+](=O)[O-])c3)n2)cc1	.	.	.	.	.	.
O=C1CCC(C(=O)OCC(=O)c2c[nH]c3ccccc23)=NN1	.	.	.	.	.	.
O=C(CNC(=O)c1cn2ccccc2n1)Nc1ccc(F)c(F)c1	.	8.2µM	2.24µM	/	16.9µM	?
COc1ccc(NC(=O)c2cc3ccccc3o2)cc1OC	/	?	?	/	15µM	.
CCN(CC)c1ccc(C=Nc2ccc(N(C)C)cc2)c(O)c1	?	13µM	.	.	8.5µM	.
CN1C(=O)C2(Oc3ccccc3C3CC(c4ccccc4)=NN32)c2ccccc21 (stereo not given)	?	.	.	.	?	.
Cn1c(=O)c2c(SCC(=O)NCC3CCCO3)nc(-c3cccc(F)c3)nc2n(C)c1=O (stereo not given)	/	/	/	/	.	/
COc1ccc(C2(c3ccc(OC)cc3)NC(=O)N(CC(=O)Nc3cc(C)ccc3OC)C2=O)cc1	.	.	.	/	.	.
Cc1ccc(OCC(=O)NCC(=O)OCc2cc(=O)n3nc(C)sc3n2)cc1	/	/	/	/	.	/
Cc1cccnc1NC(=O)Nc1ccc(Cl)cc1	.	?	3.98µM	/	4.26µM	.
CN(c1ccc(O)cc1)S(=O)(=O)c1ccc2ccccc2c1	.	?	4µM	/	19µM	?
Cc1ccc(C)n1-c1nnc(N2CCCC(C(=O)NCc3ccccc3)C2)s1 (stereo not given)	/	/	/	.	.	/
O=C(/C=C/c1ccc(F)cc1)Nc1ccc(S(=O)(=O)Nc2ncccn2)cc1	.	.	.	/	17µM	.
Cc1ccc(S(=O)(=O)NCCc2csc(-c3cccc(F)c3)n2)cc1	/	/	/	/	.	/
O=C(C1CCN(S(=O)(=O)c2cccs2)CC1)N1CCCCC1	.	?	?	/	4.3µM	3.5µM
COc1ccc(S(=O)(=O)N2CCC(C(=O)Nc3cc(Cl)ccc3N3CCOCC3)CC2)cc1OC	.	.	.	/	.	.
Cc1ccc(C)c(Cn2nc(C)n3c(cc4cc(C)ccc43)c2=O)c1	/	/	/	.	.	/
COc1ccc2c(c1)c1c(c(=O)n(CCc3ccccc3)c(=O)n1Cc1cccc(Cl)c1)n2C	/	/	/	/	.	/
C#CCNC(=O)/C=C/c1ccc(C)cc1	?	?	4µM	13µM	11µM	3.2µM
COC(=O)/C(=C\C=C\c1ccccc1)NC(=O)c1ccccc1	.	.	.	.	?	.
SMILES	p53 reactivation	ELG1 genotoxic	Rab9 prom act	SMN2 splice up	FLuc counter	NPC1 prom act
Cc1ccc(NC(=O)Cc2cccs2)cc1Cl	?	.	?	/	19µM	.
COc1ccc(C2=NN(CN3C(=O)C(=O)c4ccccc43)C(c3ccc(OC)cc3)C2)cc1 (stereo not given)	?	?	3.5µM	10µM	?	?
CN(C)c1ccc(C(=S)N2CCN(S(=O)(=O)c3ccccc3)CC2)cc1	?	.	.	/	.	.
Cc1ccc(-c2ccnc(-c3ccc(O)cc3)n2)cc1	.	?	.	.	21µM	.
C/C(=N\NC(=O)c1ccc(Cl)cc1)c1cccs1	.	2.3µM	0.32µM	3.5µM	2.7µM	0.56µM
COc1ccc2nc(N3CCC(O)CC3)c(C#N)cc2c1	?	.	.	.	15.1µM	.
Cc1ccc(C(=O)OCC(=O)NCCC2=CCCCC2)s1	?	.	.	.	.	.
Cc1ccc(NC(=S)N2CCCC(CO)C2)c(C)c1 (stereo not given)	.	.	?	/	17µM	.
CCOc1cccc2sc(N(Cc3cccnc3)C(=O)c3ccco3)nc12	/	/	/	/	.	/
